Compound activity as filed in PubChem.
Hits are enriched below; roughly 18% of the tested compounds scored in any of these assays.
DT40 TDP1 no CPT: qHTS for Inhibitors of human tyrosyl-DNA phosphodiesterase 1 (TDP1): qHTS in cells in absence of CPT. Potency, µM (series often up to 46.2 µM), hits mostly inhibitors. AID 686978, 2013. DT40 Tdp1-/- hTDP1 cells, no CPT, ATP luminescence, 48 h. 15% of 420,000 active; further: nearly all actives have a fitted effect of over 55% in size
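Growth kinetics read by CellTiter-Glo luminescence after ≥48 hr at 37 °C. Cells: DT40 Tdp1-/- stably carrying human TDP1, 400 per well, compound exposure in the absence of CPT (DMSO vehicle).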
DT40 TDP1 CPT: growth inhibition of DT40 Tdp1-/-;hTDP1 cells with camptothecin (screen for TDP1 inhibitors). 12% of 420,000 active. chicken DT40 Tdp1-/-;hTDP1 cells + 20 nM CPT, ATP luminescence, 48 h. AID 686979. Potency, µM (doses to about 46.2 µM), actives largely listed as inhibitors; further: nearly all actives have a fitted effect of over 55% in size
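Chicken DT40 Tdp1-/- cells stably complemented with human TDP1 were seeded at 400 cells/well in medium containing 20 nM camptothecin, exposed to pin-transferred compounds, and grown at 37 °C for at least 48 hr. Viability was read as ATP luminescence.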
IL-1B inflam inh: inhibitors of inflammasome signaling (IL-1 beta secretion); activity change, % at 57.5 µM; THP-1 LPS/ATP IL-1B secretion, AlphaLISA, 16 h; stronger effect = lower value; 4.7% of 360,000 active; AID 743279; in the data active means activity change below about -50%; inconclusive means mostly about -30% to -49%
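THP-1 cells pretreated 1 hr with compounds (up to 57.5 uM final), then stimulated with LPS (250 ng/mL final) plus ATP (1.25 mM final); secreted IL-1B measured by AlphaLISA after 16 hr, decreased signal indicating inhibition.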
CtBP-E1A blk: blocks the CtBP interaction with E1A; AlphaScreen GST-E1A/His-CtBP binding, 1536-well; stronger effect = lower value; activity change, % (concentration not given with the values); 0.49% of 340,000 active; in the data active means activity change below about -65%; inconclusive means mostly about -30% to -63%
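GST-E1A and His-tagged CtBP (125 nM each as 5X stock) were preincubated with pin-transferred compound for 2 h at 37 °C in the dark, then glutathione donor and nickel acceptor beads were added for 1 h before AlphaScreen reading.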
Six1-Eya2 inh: Six1/Eya2 interaction inhibition; AlphaScreen GST-Six1/His-Eya2 binding, biochemical; stronger effect = lower value; 0.56% of 360,000 active; Q15475+O00167; AID 651725; activity change, % (test concentration not listed); in the data active means activity change below about -65%; inconclusive means mostly about -30% to -63%
Target sequence (O00167 whole entry, looked up): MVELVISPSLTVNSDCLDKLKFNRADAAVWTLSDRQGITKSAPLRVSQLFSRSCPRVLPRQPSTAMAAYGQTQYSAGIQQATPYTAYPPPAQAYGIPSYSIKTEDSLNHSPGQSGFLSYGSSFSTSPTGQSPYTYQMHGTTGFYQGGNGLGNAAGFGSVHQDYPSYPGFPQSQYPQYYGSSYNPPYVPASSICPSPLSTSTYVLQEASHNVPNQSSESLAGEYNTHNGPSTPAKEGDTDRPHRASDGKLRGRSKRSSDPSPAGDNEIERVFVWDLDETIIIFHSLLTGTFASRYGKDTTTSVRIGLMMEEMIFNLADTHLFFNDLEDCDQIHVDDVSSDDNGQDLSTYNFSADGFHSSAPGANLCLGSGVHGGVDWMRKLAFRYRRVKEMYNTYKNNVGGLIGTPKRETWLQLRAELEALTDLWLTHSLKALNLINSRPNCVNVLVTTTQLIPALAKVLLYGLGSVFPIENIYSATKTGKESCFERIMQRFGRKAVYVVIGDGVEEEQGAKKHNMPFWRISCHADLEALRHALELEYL
Target sequence (Q15475 whole entry, looked up): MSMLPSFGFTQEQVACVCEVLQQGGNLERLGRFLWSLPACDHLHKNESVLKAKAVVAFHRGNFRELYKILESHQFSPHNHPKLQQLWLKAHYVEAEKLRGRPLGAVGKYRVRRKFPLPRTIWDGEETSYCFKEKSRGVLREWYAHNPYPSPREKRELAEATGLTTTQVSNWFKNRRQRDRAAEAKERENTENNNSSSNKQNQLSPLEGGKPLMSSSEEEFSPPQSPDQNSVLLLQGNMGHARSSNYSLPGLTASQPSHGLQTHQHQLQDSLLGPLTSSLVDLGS
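AlphaScreen with GST-Six1 and His-Eya2 (5X mix: 250 nM and 500 nM), glutathione donor and nickel acceptor beads; buffer 50 mM Tris pH 8.0, 300 mM NaCl, 1 mM TCEP; 1 h at 37 C in the dark.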
TDP1 block: blocks human tyrosyl-DNA phosphodiesterase 1; recombinant TDP1, AlphaScreen DNA substrate cleavage; Potency, µM (doses to about 130 µM), usual class: inhibitors; 0.28% of 350,000 active; AID 485290; further: nearly all actives have a fitted effect of over 40% in size
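Recombinant human Tdp1 (E. coli-expressed, 1 nM final) preincubated with compounds 15 min at room temperature, then 5'-biotin/3'-phosphotyrosine-FITC DNA substrate (15 nM final) added for 5 min. AlphaScreen beads (10 ug/ml final) added 10 min; cleavage lowers signal.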
Numbers stand for hits; . = inactive; ? = inconclusive; / = no result given. Unless noted, the call rests on the fitted dose curve; in most records, active means well fitted curve in the direction sought with a large enough effect; inconclusive means small, poorly fitted or top-dose-only effect, or another doubt; inactive means no such curve, though single readings can be large; an effect the other way counts as inactive or inconclusive.

SMILES	DT40 TDP1 no CPT	DT40 TDP1 CPT	IL-1B inflam inh	CtBP-E1A blk	Six1-Eya2 inh	TDP1 block
CCNc1ncc2nc(-c3ccccc3)c(=O)n(-c3ccc(OC)cc3)c2n1	0.517µM	7.31µM	/	/	/	/
CCCc1c(C(=O)Nc2ccc(F)cc2C)cnn1-c1ccccc1	?	.	?	.	.	.
CCCCCC(=O)Nc1cccc(S(=O)(=O)NC2=NCCCCC2)c1	.	.	.	/	.	.
CCN(Cc1ccccc1)C(=O)/C=C/c1ccccc1[N+](=O)[O-]	?	16.4µM	.	.	.	.
COc1ccc(C(=O)N/N=C/c2ccc(OC)c(COc3ccccc3)c2)cc1	?	?	?	.	.	.
CCOC(=O)c1cnc2ccc(C)cc2c1Nc1ccc(N2CCOCC2)cc1	?	?	?	?	?	.
CC(C)C[C@H](NC(=O)c1[nH]cnc1C(=O)N[C@@H](C)c1ccccc1)C(=O)OC(C)(C)C	?	?	.	.	.	.
Cc1ccc(-n2cc(-c3ccccc3)c3c(N4CCOCC4)ncnc32)cc1	?	.	?	.	.	.
CN1/C(=C\C(=O)COC(=O)c2ccc(O)cc2)C(C)(C)c2ccccc21	16µM	15µM	.	/	.	.
Cc1cccc(C)c1Nc1nnc(SCC(=O)Nc2ncc(C(F)(F)F)cc2Cl)s1	.	2.06µM	.	.	.	.
Oc1ccc(Br)cc1-c1nc2cnccn2c1NC1CCCCC1	.	.	-70	.	.	.
Cc1nc2c(C(=O)N(C)Cc3ccccc3)c[nH]n2c(=O)c1Cc1ccc(Cl)cc1	?	18.4µM	/	/	/	.
Cc1sc2nc(CN(C(=O)NCc3ccccc3)C3CCCC3)[nH]c(=O)c2c1C	?	?	?	.	.	.
COc1cc(N2C(=O)NC3CC2(C)Oc2ccccc23)cc(OC)c1OC (configuration not stated)	.	.	.	.	.	.
C[C@@H]1CCCCO[C@H](CN(C)C(=O)c2ccccc2)[C@@H](C)CN([C@H](C)CO)C(=O)c2cc(NC(=O)c3ccncc3)ccc2O1	.	.	.	.	.	/
O=C(O)C1CCC(CNCc2ccncc2)CC1 (configuration not stated)	.	.	.	.	.	/
Cc1nc(Nc2ccc(Cl)cc2)c(C#N)c(=O)[nH]1	.	.	.	.	.	/
Clc1ccccc1Nc1nc(NCc2ccccc2)nc2ccsc12	9.2µM	9.2µM	.	.	.	/
Cc1c(-n2cc(C(=O)c3cc(F)ccc3O)cc(C#N)c2=O)c(=O)n(-c2ccccc2)n1C	.	.	-55.9	.	.	.
Cc1ccc(-c2[nH]n3c(=O)c4c(nc3c2C)CCCC4)cc1	?	?	.	.	.	.
O=C(Nc1cccc(-c2ccc(N3CCCCC3)nn2)c1)c1ccc(Br)o1	12µM	21µM	.	.	.	/
CCOC(=O)[C@]12CCC=C1N(Cc1cccc3ccccc13)C(=O)[C@H](CC(=O)NCc1cccc3ccccc13)C2	?	?	.	.	.	/
O=C(NCc1ccco1)c1cccc(-c2nnc(-c3ccccc3)o2)c1	?	20.6µM	.	.	.	.
Cc1sc2ncnc(N3CCC(C(=O)NCC(=O)Nc4ccc(F)c(F)c4)CC3)c2c1C	?	?	-79	.	.	.
CC(=O)NC(c1ccc(F)c(F)c1)c1nc(-c2cccc(C(C)C)c2)cs1 (configuration not stated)	23.1µM	16.4µM	?	.	.	/
SMILES	DT40 TDP1 no CPT	DT40 TDP1 CPT	IL-1B inflam inh	CtBP-E1A blk	Six1-Eya2 inh	TDP1 block
O=[N+]([O-])c1cc2c(cc1CN1CCN(c3ccc(F)cc3)CC1)OCO2	.	?	.	.	.	/
COc1ccccc1C(=O)Nc1ccc(C2=NNC(=O)CC2C)cc1 (configuration not stated)	?	.	.	.	.	.
Cc1oc(-c2ccccc2Cl)nc1CSCC(=O)N1CCCC1	13µM	?	.	.	.	.
CC(=O)Oc1ccccc1C(=O)C=Cc1cccc([N+](=O)[O-])c1	21µM	10µM	-101	.	.	/
COc1cc(C(=O)NNC(=S)NC(=O)/C=C/c2ccccc2)cc(OC)c1OC	?	16µM	.	.	.	.
CCOC(=O)C1(Cc2ccccc2C)CCCN(C(=O)c2cc(C3CC3)[nH]n2)C1 (configuration not stated)	?	.	.	.	.	/
O=C(O)c1ccc(N=Cc2c(O)ccc3oc4c(c23)CCCC4)cc1	?	16.4µM	.	.	.	.
COc1ccc(-c2cc(C(=O)N3CCN(c4ncccn4)CC3)c3ccccc3n2)cc1	?	?	.	/	.	.
Clc1nn2cnnc2c2ccccc12	.	.	.	/	.	.
O=C(CO/N=C/c1ccccc1Cl)N1CCCc2ccccc21	?	?	.	.	.	.
COc1ccc(/C=C/c2cc(-c3ccc(C)cc3)o[n+]2C)cc1	0.259µM	0.259µM	-119.9	.	.	.
CN(C(=O)/C=C/c1cnc2ccccc2c1)C1CCCCC1	?	.	-57.9	.	.	.
O=C(OCC(=O)N1CCN(S(=O)(=O)c2ccc(Cl)cc2)CC1)c1cccc(OC(F)F)c1	?	.	.	.	.	.
Nc1ccc2nn(-c3cccc4ccccc34)nc2c1	16.4µM	11.6µM	.	.	.	.
CCOc1cc(C)nc(NCCc2ccc(OC)c(OC)c2)n1	20µM	?	-57	.	.	.
Cc1occc1C(=O)OCC(=O)Nc1ccc(F)cc1	.	?	.	.	.	.
COc1ccc2c(c1)c(CC(=O)NCc1cc([N+](=O)[O-])ccc1O)c(C)n2C(=O)c1ccc(Cl)cc1	?	.	.	.	.	.
NC(=O)C(c1ccc(Cl)cc1)c1ccc(Sc2ccc(Cl)cc2)nn1 (configuration not stated)	16µM	?	?	.	.	.
O=C1CC(SC2=NCCS2)C(=O)N1c1ccc(Br)cc1 (configuration not stated)	.	.	.	.	.	.
O=C(/C=C/c1ccc(O)cc1)c1ccccc1O	15µM	26µM	/	/	/	.
